Activity calls are given as the source filed them.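 The calls were made as follows: active = viability loss from added drug above about 55%, and viability with drug at most 40%, in both replicates (limit read from the data, passing the limit was not always enough); inconclusive = both conditions met in only one replicate; inactive = neither replicate meets both conditions.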
Assay: reversal of MRP1-mediated doxorubicin resistance, pilot screen, H69AR cells, doxorubicin co-treatment (AID 601)
Conditions: H69AR cells + 2 uM doxorubicin, CellTiter-Glo, 72 h; at 10 µM; stronger effect = higher value

| Structure (SMILES) | differential viability (reversal) |
| --- | --- |
| O=c1c2ccccc2c(C=Nc2ccc(Cl)cn2)c(O)n1-c1cc(Cl)ccc1N1CCOCC1 | 7.31% (inactive) |
| CCSC1=C(C#N)C(c2cccc(OC)c2)CC(=O)N1 (stereo not given) | 8.71% (inactive) |
| COc1ccc(S(=O)(=O)N2CCC(C(=O)NCc3ccco3)CC2)cc1 | -1.91% (inactive) |
| CS(=O)(=O)N1CCN(C(=O)c2ccc(-c3ccccc3)cc2)CC1 | 10.2% (inactive) |
| COc1ccc(-c2noc(C3CCCN(C(=O)CCc4ccccc4)C3)n2)cc1 (stereo not given) | -5.7% (inactive) |
| CN(C)c1cccc(N=C2C=C(N3CCOCC3)CC(C)(C)C2)c1 | -1.85% (inactive) |
| CCN(c1ccccc1)S(=O)(=O)c1ccc(F)cc1C | 7.2% (inactive) |
| CCC(C)c1ccc(NC(=O)C2CC2)cc1 (stereo not given) | 9.41% (inactive) |
| Cn1c(SCc2c(F)cccc2Cl)nnc1-c1cccs1 | 10.2% (inactive) |
| CCOC(=O)C1CCN(S(=O)(=O)c2cccc(-c3csc(C)n3)c2)CC1 | 5.91% (inactive) |
| Cc1nnc(SCC(=O)N2CCC(C(N)=O)CC2)s1 | -8.62% (inactive) |
| O=C(NCC(=O)N(CCc1ccccc1)C(C(=O)NC1CCCC1)c1cccnc1)c1ccco1 (stereo not given) | -1.49% (inactive) |
| c1ccc2c3nnc4n(c-3nc2c1)CCCS4 | 11.4% (inactive) |
| CCCSC1=C(C#N)C(c2ccccc2OCC)CC(=O)N1 (stereo not given) | -3.18% (inactive) |
| CC(C)Cc1nnc(NC(=O)CCC(=O)N2CCOCC2)s1 | 0.305% (inactive) |
| CSC1CCCCC1(O)CSc1nc2c(cc1C#N)CCCC2 (stereo not given) | -2.66% (inactive) |
| CCOC(=O)C1CCCN(S(=O)(=O)c2cccs2)C1 (stereo not given) | 12.7% (inactive) |
| C=CCn1c(Cc2csc(N)n2)nnc1SCC(=O)OCC | -4.66% (inactive) |
| Cc1cc(C)n(Cc2nc3ccccc3n2C)n1 | 8.18% (inactive) |
| CC(O)CN(Cc1cccc(Cl)c1)CC(C)O (stereo not given) | -0.905% (inactive) |

| Structure (SMILES) | differential viability (reversal) |
| --- | --- |
| CCCCn1c(NC(=O)CC)c(C#N)c2nc3ccccc3nc21 | 2.13% (inactive) |
| CCC(=O)c1ccc(OCC(=O)N2CCc3cc(OC)c(OC)cc3C2)cc1 | -11.2% (inactive) |
| Cn1c(-c2ccc(F)cc2)cnc1NCc1ccccc1 | -15.4% (inactive) |
| C=CCn1c(SCC(=O)NCC2CCCO2)nnc1C1CCCCC1 (stereo not given) | 9.64% (inactive) |
| COc1ccccc1-c1nc(C(F)(F)F)c(OC)o1 | 10.3% (inactive) |
| CCOc1ccc(C(=O)Cc2ccc3oc(C(=O)O)cc3c2)c(O)c1 | 10.4% (inactive) |
| COc1cccc(C(=O)Nc2cc(NC(=O)c3ccco3)ccc2OC)c1 | 2.75% (inactive) |
| Cc1c(Cc2ccccc2)sc(N)c1C(N)=O | 2.93% (inactive) |
| COC(=O)c1cc(-c2c(C)nn(-c3ccccc3)c2C)n[nH]1 | -2.79% (inactive) |
| O=C1CN(c2ccccc2F)C(=O)CN1c1ccccc1F | 10.3% (inactive) |
| CC(C)c1nnc(NC(=O)CCC(=O)NCc2ccc3c(c2)OCO3)s1 | -1.39% (inactive) |
| COC(=O)c1c(N)sc(C(=O)N2CCOCC2)c1C | 6.62% (inactive) |
| COC(=O)c1ccc(C2CC(=O)Nc3cc(OC)c(OC)c(OC)c32)cc1 (stereo not given) | 11.6% (inactive) |
| CC(C)c1ccc(NC(=O)C2CC(=O)N(C(C)C)C2)cc1 (stereo not given) | 3.6% (inactive) |
| O=C(Nc1ccc(Cl)cc1)N1CCSCC1 | 17% (inactive) |
| CCCSc1nnc(-c2ccccc2NC(=O)CC)c(=O)[nH]1 | 14.4% (inactive) |
| CC1(C)CC(=O)C2=C(C1)Nc1nc(SCCN3CCOCC3)[nH]c(=O)c1C2c1cccs1 (stereo not given) | 2.1% (inactive) |
| Cc1ccc(SCCC(=O)N(C)C)cc1 | 18.3% (inactive) |
| COc1ccc(S(=O)(=O)N2CCN(Cc3ccc(Cl)cc3)CC2)cc1 | 6.67% (inactive) |
| COc1cc(NC(=O)Cc2ccccc2OC)cc(OC)c1 | 3.67% (inactive) |

Same assay, conditions: H69AR cells + 2 uM doxorubicin, CellTiter-Glo, 72 h; measured here: viability with 2 uM doxorubicin; at 10 µM; stronger effect = lower value

| Structure (SMILES) | viability |
| --- | --- |
| O=c1c2ccccc2c(C=Nc2ccc(Cl)cn2)c(O)n1-c1cc(Cl)ccc1N1CCOCC1 | 81.8% |
| CCSC1=C(C#N)C(c2cccc(OC)c2)CC(=O)N1 (stereo not given) | 92.6% |
| COc1ccc(S(=O)(=O)N2CCC(C(=O)NCc3ccco3)CC2)cc1 | 88.5% |
| CS(=O)(=O)N1CCN(C(=O)c2ccc(-c3ccccc3)cc2)CC1 | 85.9% |
| COc1ccc(-c2noc(C3CCCN(C(=O)CCc4ccccc4)C3)n2)cc1 (stereo not given) | 90% |
| CN(C)c1cccc(N=C2C=C(N3CCOCC3)CC(C)(C)C2)c1 | 93.7% |
| CCN(c1ccccc1)S(=O)(=O)c1ccc(F)cc1C | 83.2% |
| CCC(C)c1ccc(NC(=O)C2CC2)cc1 (stereo not given) | 80.9% |
| Cn1c(SCc2c(F)cccc2Cl)nnc1-c1cccs1 | 77.6% |
| CCOC(=O)C1CCN(S(=O)(=O)c2cccc(-c3csc(C)n3)c2)CC1 | 84.5% |
| Cc1nnc(SCC(=O)N2CCC(C(N)=O)CC2)s1 | 99.8% |
| O=C(NCC(=O)N(CCc1ccccc1)C(C(=O)NC1CCCC1)c1cccnc1)c1ccco1 (stereo not given) | 101% |
| c1ccc2c3nnc4n(c-3nc2c1)CCCS4 | 92.7% |
| CCCSC1=C(C#N)C(c2ccccc2OCC)CC(=O)N1 (stereo not given) | 93.3% |
| CC(C)Cc1nnc(NC(=O)CCC(=O)N2CCOCC2)s1 | 95.9% |
| CSC1CCCCC1(O)CSc1nc2c(cc1C#N)CCCC2 (stereo not given) | 95.2% |
| CCOC(=O)C1CCCN(S(=O)(=O)c2cccs2)C1 (stereo not given) | 96.7% |
| C=CCn1c(Cc2csc(N)n2)nnc1SCC(=O)OCC | 96.6% |
| Cc1cc(C)n(Cc2nc3ccccc3n2C)n1 | 90.9% |
| CC(O)CN(Cc1cccc(Cl)c1)CC(C)O (stereo not given) | 100% |

| Structure (SMILES) | viability |
| --- | --- |
| CCCCn1c(NC(=O)CC)c(C#N)c2nc3ccccc3nc21 | 79.8% |
| CCC(=O)c1ccc(OCC(=O)N2CCc3cc(OC)c(OC)cc3C2)cc1 | 94.1% |
| Cn1c(-c2ccc(F)cc2)cnc1NCc1ccccc1 | 81.6% |
| C=CCn1c(SCC(=O)NCC2CCCO2)nnc1C1CCCCC1 (stereo not given) | 87.8% |
| COc1ccccc1-c1nc(C(F)(F)F)c(OC)o1 | 81.6% |
| CCOc1ccc(C(=O)Cc2ccc3oc(C(=O)O)cc3c2)c(O)c1 | 88.4% |
| COc1cccc(C(=O)Nc2cc(NC(=O)c3ccco3)ccc2OC)c1 | 77.8% |
| Cc1c(Cc2ccccc2)sc(N)c1C(N)=O | 90.6% |
| COC(=O)c1cc(-c2c(C)nn(-c3ccccc3)c2C)n[nH]1 | 104% |
| O=C1CN(c2ccccc2F)C(=O)CN1c1ccccc1F | 92.2% |
| CC(C)c1nnc(NC(=O)CCC(=O)NCc2ccc3c(c2)OCO3)s1 | 99.1% |
| COC(=O)c1c(N)sc(C(=O)N2CCOCC2)c1C | 91% |
| COC(=O)c1ccc(C2CC(=O)Nc3cc(OC)c(OC)c(OC)c32)cc1 (stereo not given) | 77.8% |
| CC(C)c1ccc(NC(=O)C2CC(=O)N(C(C)C)C2)cc1 (stereo not given) | 87.3% |
| O=C(Nc1ccc(Cl)cc1)N1CCSCC1 | 89.6% |
| CCCSc1nnc(-c2ccccc2NC(=O)CC)c(=O)[nH]1 | 88.1% |
| CC1(C)CC(=O)C2=C(C1)Nc1nc(SCCN3CCOCC3)[nH]c(=O)c1C2c1cccs1 (stereo not given) | 87.8% |
| Cc1ccc(SCCC(=O)N(C)C)cc1 | 84.6% |
| COc1ccc(S(=O)(=O)N2CCN(Cc3ccc(Cl)cc3)CC2)cc1 | 90.3% |
| COc1cc(NC(=O)Cc2ccccc2OC)cc(OC)c1 | 92% |
